Among the data in PubChem BioAssay (NCI) are growth values, retold here.

The panel holds about 83,000 compounds, 20% with a hit somewhere; the sample as a whole holds those more often.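 Testing used 96-well plates and a 48-hour single-concentration exposure. Example: -40 means 40% of the starting cells died.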 Unmarked numbers belong to inactive results. The source made the active and inactive calls. How the source made its calls: active means growth percent below 10; inactive means the rest.

Among the test systems are EKVX NSCLC; SN12C renal; UO-31 renal; TK-10 renal; ACHN renal; CAKI-1 renal; A498 renal; MOLT-4 leukemia; SR leukemia; RPMI-8226 leukemia; OVCAR-8 ovarian; OVCAR-4 ovarian; SK-OV-3 ovarian; IGROV1 ovarian; OVCAR-3 ovarian; HS 578T breast; NCI/ADR-RES ovarian; CCRF-CEM leukemia; OVCAR-5 ovarian.
Holding throughout (experiment): NCI-60 one-dose screen, 48 h (100 = growth as untreated, 0 = no growth, -100 = all killed)
Common to all, as to conditions: 10 µM unless noted

Take `Cc1cc(C)c2c(-c3nnc(N)s3)cc(=O)oc2c1`: the growth in the assay with EKVX NSCLC is 97.2%; in the assay on SN12C renal, 99.3%; in the assay on UO-31 renal, 88%; in the assay with TK-10 renal, 108%; in the assay on ACHN renal, 105%; in the assay on CAKI-1 renal, 89.3%. Also, the growth was 79.9% with A498 renal; 106% in the assay with MOLT-4 leukemia; 105% in the assay with SR leukemia; 72.3% in the assay with RPMI-8226 leukemia; 102% in the assay on OVCAR-8 ovarian; 100% in the assay with OVCAR-4 ovarian. Further, the growth with SK-OV-3 ovarian was 108%; in the assay with IGROV1 ovarian it was 101%; with OVCAR-3 ovarian it was 105%; with HS 578T breast, 92.4%; with NCI/ADR-RES ovarian, 102%.

`O=C(c1ccccc1)N1N=C(c2ccccc2)CC1c1nnc2n(Cc3ccccc3)c(=O)c3c4c(sc3n12)CCCC4` (centres undefined): the growth in the assay on EKVX NSCLC is 102%; with SN12C renal it was 120%; in the assay with UO-31 renal, 84.4%; in the assay with TK-10 renal it was 111%; in the assay with ACHN renal it was 99.8%; in the assay with CAKI-1 renal, 99.3%. The growth was 114% with A498 renal; 88.8% in the assay on MOLT-4 leukemia; -16.1% (active) in the assay on SR leukemia; 91.6% in the assay on RPMI-8226 leukemia; 106% in the assay with OVCAR-8 ovarian; 108% in the assay on OVCAR-4 ovarian. Besides, the growth with SK-OV-3 ovarian is 106%; in the assay with OVCAR-3 ovarian, 112%; in the assay with HS 578T breast, 109%; in the assay with NCI/ADR-RES ovarian, 118%.

As for `CCCCn1c(=O)c2c(nc(NCCc3ccc(O)c(O)c3)n2CCC)n(CCCC)c1=O`, the growth with EKVX NSCLC was 79.5%; in the assay on SN12C renal, 86.6%; in the assay on UO-31 renal it was 56.7%; with TK-10 renal, 85.8%; in the assay with ACHN renal, 81%; in the assay on CAKI-1 renal it was 100%. The growth in the assay with A498 renal was 86.9%; with CCRF-CEM leukemia, 36.6%; in the assay on SR leukemia, 35.9%; with RPMI-8226 leukemia, 74.8%; with OVCAR-8 ovarian, 75.5%; in the assay with OVCAR-5 ovarian, 97.9%. The growth in the assay with OVCAR-4 ovarian is 45.5%; in the assay on SK-OV-3 ovarian, 96.3%; with IGROV1 ovarian, 82.5%; in the assay on OVCAR-3 ovarian, 65.2%; with HS 578T breast it was 66.5%; with NCI/ADR-RES ovarian, 77.2%.

For the molecule `COc1ccc(-c2c(N)n[nH]c2-c2ccc(Cl)cc2O)cc1OC`, the growth in the assay with EKVX NSCLC was 109%; in the assay on SN12C renal it was 52.4%; in the assay on UO-31 renal, 74%; in the assay with TK-10 renal, 102%; in the assay with ACHN renal, 96.1%; with CAKI-1 renal, 90.5%. Moreover, the growth is 86.6% in the assay with A498 renal; 69.1% in the assay with CCRF-CEM leukemia; 107% in the assay on MOLT-4 leukemia; 74.5% in the assay with RPMI-8226 leukemia; 87.1% in the assay with OVCAR-8 ovarian; 72.6% with OVCAR-5 ovarian. For the same molecule, the growth in the assay with OVCAR-4 ovarian is 94.1%; in the assay on SK-OV-3 ovarian, 102%; in the assay with IGROV1 ovarian, 92.3%; in the assay with OVCAR-3 ovarian it was 95.6%; in the assay with HS 578T breast, 89.2%; with NCI/ADR-RES ovarian, 90.4%.

In the case of `COc1cc(CCC[P+](c2ccccc2)(c2ccccc2)c2ccccc2)cc2c1OCO2`, the growth with EKVX NSCLC is 28.3%; in the assay with SN12C renal, 35.9%; with UO-31 renal it was 88.2%; in the assay on TK-10 renal, 19.5%; in the assay on ACHN renal, 91.8%; in the assay on CAKI-1 renal, 86%. Also, the growth in the assay on A498 renal is 45.9%; with CCRF-CEM leukemia, 41.3%; in the assay on MOLT-4 leukemia, 53.5%; in the assay with RPMI-8226 leukemia it was 9.71% (active); in the assay on OVCAR-8 ovarian, 29.5%; with OVCAR-5 ovarian it was 59.1%. Moreover, the growth is 12.4% in the assay on OVCAR-4 ovarian; 82.4% in the assay on SK-OV-3 ovarian; 28.8% in the assay on IGROV1 ovarian; 19.7% with OVCAR-3 ovarian; 45.5% with HS 578T breast; 101% in the assay with NCI/ADR-RES ovarian.

With `COc1cc(/C=C/C(=O)c2cccc(-n3cc(-c4ccccc4)[nH]c3=O)c2)ccc1O`, the growth was 70.7% in the assay with EKVX NSCLC; 27.9% in the assay on SN12C renal; 36.4% in the assay with UO-31 renal; 81.6% in the assay with TK-10 renal; 34.4% in the assay on ACHN renal; 45.8% with CAKI-1 renal. The growth with A498 renal is 116%; in the assay on MOLT-4 leukemia, 6.81% (active); with SR leukemia, 15.3%; with RPMI-8226 leukemia, -9.6% (active); in the assay with OVCAR-5 ovarian, 61.3%; in the assay with OVCAR-4 ovarian, 49.1%. Besides, the growth was 92.2% in the assay on SK-OV-3 ovarian; 2.96% (active) in the assay on IGROV1 ovarian; 6.11% (active) in the assay with OVCAR-3 ovarian; 71.3% in the assay on HS 578T breast; 23.2% in the assay with NCI/ADR-RES ovarian.
